These results are taken from publication PMC7862700, “An all-to-all approach to the identification of sequence-specific readers for epigenetic DNA modifications on cytosine”.

What all share (test): DAPPL (digital affinity profiling via proximity ligation, sequencing); 10 mM Tris-HCl pH 7.5, 50 mM NaCl, 1 mM DTT, 4% glycerol, room temperature, 30 min; GST-TFs on glutathione beads, 16-mer random dsDNA library, 0.1% formaldehyde crosslink after washing; high values mean tight binding
Settings in all cases: protein: recombinant; tags: N-terminal GST; dsDNA, one strand shown

The target in one assay is T1, ELK1 (Homo sapiens, UniProt P19419 1-428).
T1 sequence: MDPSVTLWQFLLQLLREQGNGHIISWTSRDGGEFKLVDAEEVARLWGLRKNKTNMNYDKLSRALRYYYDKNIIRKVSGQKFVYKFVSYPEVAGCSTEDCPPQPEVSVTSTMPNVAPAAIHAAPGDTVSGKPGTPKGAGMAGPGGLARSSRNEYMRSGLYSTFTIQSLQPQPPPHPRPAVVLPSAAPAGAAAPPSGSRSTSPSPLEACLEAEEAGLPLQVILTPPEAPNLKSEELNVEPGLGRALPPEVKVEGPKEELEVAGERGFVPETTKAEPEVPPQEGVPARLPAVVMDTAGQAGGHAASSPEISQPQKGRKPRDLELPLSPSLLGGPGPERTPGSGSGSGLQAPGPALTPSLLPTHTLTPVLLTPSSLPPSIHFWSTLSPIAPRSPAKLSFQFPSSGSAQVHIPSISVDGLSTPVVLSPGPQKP
In outline: (§1)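 Sequencing on an Illumina NextSeq500 followed washing, crosslinking with 0.1% formaldehyde, proximity ligation (BsaI/T4 ligase, 1 h, 37 °C) and PCR amplification of pools that had been incubated for 30 min at room temperature with 200 nmole of a random double-stranded 16-mer DNA library in Tris/NaCl/DTT/glycerol buffer. Each pool held DNA-barcoded human transcription factors, expressed in yeast as GST fusions and captured on glutathione beads, plus a tag-only sample. Binding signal is a hexamer's read frequency for a factor divided by its frequency in the tag-only sample.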

A further assay has as its target T2, GABPA (Homo sapiens, UniProt Q06546 1-454).
T2 sequence: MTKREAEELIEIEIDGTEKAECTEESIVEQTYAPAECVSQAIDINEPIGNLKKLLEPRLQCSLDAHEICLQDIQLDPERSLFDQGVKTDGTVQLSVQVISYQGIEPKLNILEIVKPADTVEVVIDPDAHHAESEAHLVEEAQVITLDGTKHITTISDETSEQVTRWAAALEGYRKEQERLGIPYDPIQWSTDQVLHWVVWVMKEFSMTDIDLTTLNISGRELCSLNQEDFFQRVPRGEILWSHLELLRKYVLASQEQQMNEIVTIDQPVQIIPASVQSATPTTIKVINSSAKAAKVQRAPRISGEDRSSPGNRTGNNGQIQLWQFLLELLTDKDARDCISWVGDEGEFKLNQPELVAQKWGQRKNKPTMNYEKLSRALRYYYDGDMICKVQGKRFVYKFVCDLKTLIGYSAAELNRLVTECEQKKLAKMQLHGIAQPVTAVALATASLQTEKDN
In outline:
as §1

The next assay addresses T3, ERG (Homo sapiens, UniProt P11308 1-479).
T3 sequence: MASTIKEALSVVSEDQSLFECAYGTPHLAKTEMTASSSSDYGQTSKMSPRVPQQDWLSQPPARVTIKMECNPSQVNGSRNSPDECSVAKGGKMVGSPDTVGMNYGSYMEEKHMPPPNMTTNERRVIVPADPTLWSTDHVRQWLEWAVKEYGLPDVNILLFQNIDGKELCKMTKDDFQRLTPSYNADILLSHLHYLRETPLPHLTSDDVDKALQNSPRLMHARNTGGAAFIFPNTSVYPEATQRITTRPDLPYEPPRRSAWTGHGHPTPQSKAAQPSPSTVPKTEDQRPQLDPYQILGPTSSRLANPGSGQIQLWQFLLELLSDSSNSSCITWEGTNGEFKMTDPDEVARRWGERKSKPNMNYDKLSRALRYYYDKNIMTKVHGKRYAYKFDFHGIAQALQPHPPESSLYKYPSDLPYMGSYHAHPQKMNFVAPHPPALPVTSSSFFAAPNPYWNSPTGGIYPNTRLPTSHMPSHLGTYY
In outline:
as §1

A further assay has as its target ELF1 (Homo sapiens, UniProt P32519 1-619). In a few lines:
as §1

A further assay has as its target T4, SPIC (Homo sapiens, UniProt Q8N5J4 1-248).
T4 sequence: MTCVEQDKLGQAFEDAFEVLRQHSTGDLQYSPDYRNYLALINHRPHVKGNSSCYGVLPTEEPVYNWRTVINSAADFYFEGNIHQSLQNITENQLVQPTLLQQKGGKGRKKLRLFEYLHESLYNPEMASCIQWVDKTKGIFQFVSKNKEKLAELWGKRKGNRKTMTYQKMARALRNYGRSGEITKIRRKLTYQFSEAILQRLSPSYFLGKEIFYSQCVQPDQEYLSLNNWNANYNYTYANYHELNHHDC
In a few lines:
as §1

For another assay, the target named is ELF4 (Homo sapiens, UniProt Q99607 1-663). In outline: as §1
A further assay deals with T5, ELK4 (Homo sapiens, UniProt P28324-2 1-405).
T5 sequence: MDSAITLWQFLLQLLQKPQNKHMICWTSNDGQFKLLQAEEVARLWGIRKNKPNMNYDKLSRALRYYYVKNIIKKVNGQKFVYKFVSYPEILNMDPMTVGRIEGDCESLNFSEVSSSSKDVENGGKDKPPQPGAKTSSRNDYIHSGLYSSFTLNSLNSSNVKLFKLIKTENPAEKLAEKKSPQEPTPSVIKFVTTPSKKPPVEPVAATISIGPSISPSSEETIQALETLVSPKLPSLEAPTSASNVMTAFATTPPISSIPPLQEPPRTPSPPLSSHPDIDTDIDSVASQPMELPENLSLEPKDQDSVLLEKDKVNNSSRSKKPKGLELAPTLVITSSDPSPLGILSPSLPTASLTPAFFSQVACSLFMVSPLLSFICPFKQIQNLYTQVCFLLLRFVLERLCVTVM
In outline:
as §1

For the next assay, the target named is T6, ELF3 (Homo sapiens, UniProt P78545 1-371).
T6 sequence: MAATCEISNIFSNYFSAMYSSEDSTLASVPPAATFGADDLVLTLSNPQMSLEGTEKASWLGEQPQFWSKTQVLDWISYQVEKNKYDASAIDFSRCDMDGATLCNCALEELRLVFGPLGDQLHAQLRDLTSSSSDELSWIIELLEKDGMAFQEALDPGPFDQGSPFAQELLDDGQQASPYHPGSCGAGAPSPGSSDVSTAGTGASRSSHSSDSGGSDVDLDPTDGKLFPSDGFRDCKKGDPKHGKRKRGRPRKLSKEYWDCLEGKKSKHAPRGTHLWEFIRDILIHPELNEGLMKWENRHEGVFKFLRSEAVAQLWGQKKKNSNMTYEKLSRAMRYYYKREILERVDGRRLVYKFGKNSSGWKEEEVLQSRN
In outline: as §1

Another assay has as its target T7, ERF (Homo sapiens, UniProt P50548 1-548).
T7 sequence: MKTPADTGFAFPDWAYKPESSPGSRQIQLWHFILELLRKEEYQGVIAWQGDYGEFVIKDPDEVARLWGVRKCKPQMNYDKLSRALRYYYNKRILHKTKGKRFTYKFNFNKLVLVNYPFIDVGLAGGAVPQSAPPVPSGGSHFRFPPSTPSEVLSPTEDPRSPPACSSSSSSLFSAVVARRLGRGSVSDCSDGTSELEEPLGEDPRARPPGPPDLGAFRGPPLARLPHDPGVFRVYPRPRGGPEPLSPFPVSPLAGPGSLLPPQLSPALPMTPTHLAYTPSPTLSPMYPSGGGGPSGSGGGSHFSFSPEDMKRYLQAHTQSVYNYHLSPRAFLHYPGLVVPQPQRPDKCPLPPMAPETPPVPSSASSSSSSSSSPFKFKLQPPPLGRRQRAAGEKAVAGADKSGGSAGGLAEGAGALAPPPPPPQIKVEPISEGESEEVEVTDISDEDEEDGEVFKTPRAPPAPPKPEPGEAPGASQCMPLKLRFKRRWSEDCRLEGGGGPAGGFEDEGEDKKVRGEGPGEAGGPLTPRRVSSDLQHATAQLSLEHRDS
In outline:
as §1

The target in a further assay is T8, ETV3L (Homo sapiens, UniProt Q6ZN32 1-361).
T8 sequence: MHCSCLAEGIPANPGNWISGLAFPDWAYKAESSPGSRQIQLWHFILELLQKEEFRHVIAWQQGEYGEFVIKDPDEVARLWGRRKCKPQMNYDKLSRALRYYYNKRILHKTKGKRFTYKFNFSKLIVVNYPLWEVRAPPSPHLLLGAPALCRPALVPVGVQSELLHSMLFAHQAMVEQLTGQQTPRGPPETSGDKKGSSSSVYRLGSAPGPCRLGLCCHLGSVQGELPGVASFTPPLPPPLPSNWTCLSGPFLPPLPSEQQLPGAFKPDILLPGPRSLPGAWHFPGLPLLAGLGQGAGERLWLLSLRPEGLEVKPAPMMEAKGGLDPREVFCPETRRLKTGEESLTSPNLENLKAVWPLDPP
In a few lines:
as §1

Another assay addresses T9, ETS2 (Homo sapiens, UniProt P15036 1-469).
T9 sequence: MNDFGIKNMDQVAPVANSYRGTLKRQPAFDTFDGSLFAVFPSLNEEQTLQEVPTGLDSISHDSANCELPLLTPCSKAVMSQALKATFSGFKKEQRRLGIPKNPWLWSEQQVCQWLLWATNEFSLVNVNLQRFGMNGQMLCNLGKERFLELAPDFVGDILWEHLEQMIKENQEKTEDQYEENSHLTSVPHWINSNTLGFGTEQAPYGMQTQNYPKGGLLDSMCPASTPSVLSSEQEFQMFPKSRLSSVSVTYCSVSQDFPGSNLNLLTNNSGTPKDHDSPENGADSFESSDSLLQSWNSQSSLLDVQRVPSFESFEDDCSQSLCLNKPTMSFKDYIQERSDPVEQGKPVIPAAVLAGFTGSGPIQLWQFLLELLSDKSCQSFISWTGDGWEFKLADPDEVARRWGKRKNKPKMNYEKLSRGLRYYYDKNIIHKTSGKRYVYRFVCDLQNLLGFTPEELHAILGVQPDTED
In outline: as §1

In another assay the target is T10, ETV3 (Homo sapiens, UniProt P41162-2 1-143).
T10 sequence: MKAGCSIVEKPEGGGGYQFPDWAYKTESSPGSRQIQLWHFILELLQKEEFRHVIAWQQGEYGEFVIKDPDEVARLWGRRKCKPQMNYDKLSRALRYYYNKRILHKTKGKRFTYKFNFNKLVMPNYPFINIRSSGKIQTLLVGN
In a few lines: as §1

The next assay addresses ETV6 (Homo sapiens, UniProt P41212 1-452). In a few lines:
as §1

Chain of ETV6 (P41212 whole entry): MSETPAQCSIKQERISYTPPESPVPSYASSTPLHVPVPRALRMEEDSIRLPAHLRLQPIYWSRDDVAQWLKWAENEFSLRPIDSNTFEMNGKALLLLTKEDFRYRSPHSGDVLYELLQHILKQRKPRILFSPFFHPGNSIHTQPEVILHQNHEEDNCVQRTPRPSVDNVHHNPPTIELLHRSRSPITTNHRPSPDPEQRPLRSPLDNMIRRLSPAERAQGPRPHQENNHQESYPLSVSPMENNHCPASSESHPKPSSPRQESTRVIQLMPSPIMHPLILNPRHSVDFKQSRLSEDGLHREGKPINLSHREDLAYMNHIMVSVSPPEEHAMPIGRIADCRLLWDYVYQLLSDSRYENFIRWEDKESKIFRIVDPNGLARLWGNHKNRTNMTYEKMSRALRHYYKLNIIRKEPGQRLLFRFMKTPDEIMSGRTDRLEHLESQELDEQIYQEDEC
Chain of ELF1 (P32519 whole entry): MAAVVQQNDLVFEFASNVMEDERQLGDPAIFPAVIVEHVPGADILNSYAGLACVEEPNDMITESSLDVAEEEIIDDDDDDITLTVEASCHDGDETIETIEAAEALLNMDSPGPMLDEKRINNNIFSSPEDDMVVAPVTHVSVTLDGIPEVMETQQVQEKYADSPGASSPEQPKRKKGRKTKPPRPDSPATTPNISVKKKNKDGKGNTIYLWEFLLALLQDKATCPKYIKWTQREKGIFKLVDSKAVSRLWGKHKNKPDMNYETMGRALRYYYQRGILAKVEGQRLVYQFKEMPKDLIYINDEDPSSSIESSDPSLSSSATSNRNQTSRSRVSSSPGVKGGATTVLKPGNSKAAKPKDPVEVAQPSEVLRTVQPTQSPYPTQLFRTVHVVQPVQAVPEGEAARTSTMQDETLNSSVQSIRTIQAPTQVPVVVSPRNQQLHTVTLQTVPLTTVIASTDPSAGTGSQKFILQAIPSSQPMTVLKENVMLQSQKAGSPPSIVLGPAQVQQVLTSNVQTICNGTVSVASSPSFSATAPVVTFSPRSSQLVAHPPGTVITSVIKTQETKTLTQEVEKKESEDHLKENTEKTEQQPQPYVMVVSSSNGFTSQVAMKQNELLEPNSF
Chain of ELF4 (Q99607 whole entry): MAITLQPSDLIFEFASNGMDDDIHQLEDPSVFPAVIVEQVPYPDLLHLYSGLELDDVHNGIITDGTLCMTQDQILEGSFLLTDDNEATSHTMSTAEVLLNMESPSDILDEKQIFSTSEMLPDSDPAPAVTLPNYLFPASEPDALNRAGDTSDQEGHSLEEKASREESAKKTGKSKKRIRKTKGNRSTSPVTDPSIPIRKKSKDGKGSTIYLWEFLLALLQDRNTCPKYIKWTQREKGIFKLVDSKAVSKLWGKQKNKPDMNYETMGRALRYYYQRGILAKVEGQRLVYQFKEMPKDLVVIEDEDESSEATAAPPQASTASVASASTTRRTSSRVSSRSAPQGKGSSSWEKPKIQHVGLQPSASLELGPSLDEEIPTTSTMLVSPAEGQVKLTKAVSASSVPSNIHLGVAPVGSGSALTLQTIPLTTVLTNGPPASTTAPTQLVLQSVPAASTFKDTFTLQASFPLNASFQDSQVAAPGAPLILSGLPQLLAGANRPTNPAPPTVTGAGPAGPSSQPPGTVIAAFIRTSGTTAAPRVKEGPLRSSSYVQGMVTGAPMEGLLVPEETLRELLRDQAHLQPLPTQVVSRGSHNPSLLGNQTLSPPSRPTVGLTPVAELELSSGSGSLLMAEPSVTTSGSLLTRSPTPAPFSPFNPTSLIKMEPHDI

In the case of GCCCGA, the binding signal is 1.01 fold enrichment (6-mer frequency, TF over GST control) in the assay with ELK1; 1.02 fold enrichment (6-mer frequency, TF over GST control) with GABPA; 1.01 fold enrichment (6-mer frequency, TF over GST control) with ERG; 1.14 fold enrichment (6-mer frequency, TF over GST control) with ELF1; 1.11 fold enrichment (6-mer frequency, TF over GST control) with SPIC; 1.02 fold enrichment (6-mer frequency, TF over GST control) with ELF4. The binding signal with ELK4 was 1.1 fold enrichment (6-mer frequency, TF over GST control); with ELF3 it was 1.21 fold enrichment (6-mer frequency, TF over GST control); in the assay with ERF, 1.05 fold enrichment (6-mer frequency, TF over GST control); in the assay with ETV3L it was 1.01 fold enrichment (6-mer frequency, TF over GST control); in the assay with ETS2 it was 1.08 fold enrichment (6-mer frequency, TF over GST control); in the assay with ETV3, 1.04 fold enrichment (6-mer frequency, TF over GST control). In addition, the binding signal in the assay with ETV6 was 1.07 fold enrichment (6-mer frequency, TF over GST control).
